Results: PubChem BioAssay AID2101 (National Center for Advancing Translational Sciences (NCATS), 2009)
About 300 (0.091%) of roughly 330,000 compounds were called active. Not shown: some 4% with an inconclusive outcome. The call rests on the fitted dose curve; in most records, active means well fitted inhibition curve with a large enough effect; inconclusive means small, poorly fitted or top-dose-only effect, or effect the other way, or another doubt; inactive means no such curve, though single readings can be large or run the other way. Many of the other results were omitted from the sample, so actives are more common in it than they were.

Each compound was assayed against Lysosomal acid glucosylceramidase (Homo sapiens) (UniProt P04062) (assay: qHTS Assay for Inhibitors and Activators of N370S glucocerebrosidase as a Potential Chaperone Treatment of Gaucher Disease). Details: N370S GC spleen homogenate, 4MU-glucoside fluorescence; series mostly up to 59.4 µM.
Description: NIH Chemical Genomics Center [NCGC]
NIH Molecular Libraries Probe Production Centers Network [MLPCN]
Assay Submitter (PI): Wei Zheng
Glucocerebrosidase (GC) catalyzes the hydrolysis of beta-glucocerebroside to glucose and ceramide in lysosomes. Mutations in the glucocerebrosidase gene result in Gaucher disease, an autosomal recessive lysosomal storage disorder. Many of the mutations encountered in patients with Gaucher disease are missense alterations that may cause misfolding, decreased stability and/or mistrafficking of this lysosomal protein. […] These inhibitors include iminosugar analogs and three non-iminosugar inhibitors identified from a previous HTS of 62,000 compounds with the wild type recombinant enzyme. However, the enhancement of enzyme activity by the chaperone action of an enzyme inhibitor must be balanced against the direct inhibition of the enzyme. An enzyme activator could also function as a chaperone by binding to the enzyme and helping to correct its misfolding and mistrafficking. While activators for GC have not yet been identified, they may have better therapeutic potential than inhibitors. Therefore the discovery and development of chemical activators may provide a new strategy for the chaperone therapy.
We have optimized a new assay using N370S mutant GC derived from the spleen of a Gaucher patient. […] In addition, the MLPCN compound library has expanded, which increases the chance of finding new and better probes.
NCGC Assay Protocol Summary:
This is a fluorogenic enzyme assay with 4-methylumbelliferyl-beta-D-glucopyranoside as the substrate and N370S glucocerebrosidase from human spleen homogenate as the enzyme preparation. Upon the hydrolysis of this fluorogenic substrate, the resulting product, […] which can be detected by a standard fluorescence plate reader. Data were normalized to the controls for basal activity (without enzyme) and 100% activity (with enzyme). The AC50 values were determined from concentration-response data modeled with the standard Hill equation.
Assay buffer: 50 mM citric acid (titrated with potassium phosphate to pH 5.0), 100 mM potassium chloride, 10 mM sodium chloride, 1 mM magnesium chloride, 0.01% Tween-20.
1536-well assay protocol:
(1) Add 2 ul/well of spleen homogenate (27 ug final)
(2) Add 23 nL compounds in DMSO solution. The final titration was 0.5 nM to 58 uM.
(3) Add 2 ul of substrate (1 mM final)
(4) Incubate at 37C for 40 min.
(5) Add 2 ul stop solution (1M NaOH and 1M Glycine mixture, pH 10)
(6) Detect the assay plate in a ViewLux plate reader (PerkinElmer) with Ex=365 nm and Em=440nm.
Keywords: Glucocerebrosidase, beta-glucosidase, Gaucher Disease, pharmacological chaperone, chaperone therapy, high throughput screening, glucocerebrosidase inhibitor, MLSMR, MLSCN, NIH Roadmap, qHTS and NCGC
Potency means the concentration at half of the fitted maximal effect.
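Wherever Activity change, negative = inhibition is given: 0% = full enzyme activity and -100% = no enzyme basal.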

Activity change, negative = inhibition, inactive:
CN1CCN(c2ncc3nc(-c4ccc(Cl)cc4)c(=O)n(-c4ccccc4)c3n2)CC1
COc1ccc(Cl)cc1NC(=O)CN(C)CC(=O)Nc1ccc2c(c1)OCO2
COc1ccc(CNC(=O)COC(=O)c2c(C)nn(-c3ccccc3)c2C)cc1OC
FC(F)(F)c1ccccc1-c1cc(NCc2ccccc2)ncn1
C[C@]12CC[C@@H]3C(=CCc4cc(O)ccc43)[C@@H]1CCC2=O
Cc1nc2cc(-c3ccc(F)cc3)nn2c(N2CCOCC2)c1C
O=C1CN(Cc2ccccc2)S(=O)(=O)c2ccccc21
CCC(C)C(N=C1NS(=O)(=O)c2ccccc21)C(=O)N1CCC(C)CC1 (configuration not stated)
O=C(Nc1cccc(C(=O)NC2CC2)c1)c1ccc(F)c(S(=O)(=O)N2CCOCC2)c1
Cc1cc(C)cc(C#CC2C=CC(Oc3ccc(C4CCCC4)cc3)C(CO)O2)c1 (configuration not stated) 7.35% [at 12.8 µM]
O=C(NCCc1ccc(F)cc1)c1ccc(S(=O)(=O)N2CCCCC2)cc1
CC[C@H](C)[C@H](NC(=O)[C@@H](N)CCC(=O)O)C(=O)N[C@@H](CC(C)C)C(=O)N[C@@H](CC(=O)O)C(=O)N[C@H](C(=O)N1CCC[C@H]1C(=O)N[C@@H](CO)C(=O)N[C@H](C(=O)O)[C@@H](C)O)C(C)C
CC(=O)CC(C)C
CN1CCc2nc(-c3ccccc3)c(-c3ccccc3)cc2C1 -2.21% [at 12.8 µM]
COC(=O)NC(c1ccccc1)[C@]1(C(C)=O)CCCC1=O (some centres not stated) 0.29% [at 12.8 µM]
COc1cccc(N(CC(=O)NC2CCCCCC2)S(=O)(=O)c2ccccc2)c1
CC1CCCC(NC(=O)c2cc(-c3ccncc3)nc3ccccc23)C1C (configuration not stated)
C#CCOCCOCCOCCNc1nc(N2CCN(C(=O)CCCCCCCCCCNC(=O)Cn3cc(CCCCCN)nn3)CC2)nc(N2CCN(C(=O)CCCCCCCCCCNC(=O)[C@H](CO)n3cc(CCCSC)nn3)CC2)n1
CCCC[C@H]1C(=O)N(c2ccccc2)N(c2ccc(O)cc2)C1=O 11.4% [at 21.6 µM]
COC(=O)CCc1ccccc1S(=O)(=O)N(CCC(=O)OC)Cc1ccccc1
Cc1occc1-c1nnc(SCC(=O)NC2(C#N)CCCC2)n1C
CCCN(c1ccc(C(C)C)cc1)S(=O)(=O)c1c(C)[nH]c(=O)[nH]c1=O
CC(O)[C@@H](N)C(=O)O (some centres not stated)
COc1cc(C(=O)OCC(=O)NC23CC4CC(CC(C4)C2)C3)cc(OC)c1OC
CCCCCCN(C(=O)CCCCCN1C(=O)NC(c2ccc(C(F)(F)F)cc2)C(C(=O)OCc2ccccc2)=C1C)C(C(=O)NCCCC)c1ccc(OCC(=O)OC)c(C(=O)OC)c1 (configuration not stated)
c1cncc(CNc2ccnc(-c3ccc4c(c3)OCO4)n2)c1
O=c1cc(-c2ccc(O)cc2)oc2c([C@@H]3O[C@H](CO)[C@@H](O)[C@H](O)[C@H]3O)c(O)cc(O)c12
CC(=O)Nc1ccc(S(=O)(=O)N2CCN(S(=O)(=O)c3cccs3)CC2)cc1
CCOc1ccc(N(CC(=O)NCCc2ccc(F)cc2)S(=O)(=O)c2ccccc2)cc1
COC(=O)C(C(=O)OC)[C@@H]1CCCC(=O)C1 8.05% [at 12.8 µM]
Cc1ccc(C)c(NC(=O)CN(C)C(=O)c2ccc3ncsc3c2)c1
CC(Nc1oc(-c2ccccc2)nc1-c1ccccc1)c1ccccc1 (configuration not stated)
Cc1csc(SCC(=O)N(c2ccccc2)C(C)C)n1
COc1cccc(-c2cc(=O)c3cc(NC(=O)c4ccc(C)cc4)ccc3[nH]2)c1
COc1ccc2[nH]cc(CCNc3ncnc4ccc(-c5ccc(C(=O)N(C)C)cc5)cc34)c2c1
CN(CC(=O)Nc1cccc(F)c1)C(=O)CC1CCCC1
O=C(NCc1ccco1)O[C@@H]1C(=O)c2cc(Br)ccc2O[C@H]1c1ccc2c(c1)OCO2
Oc1ccc(O)c2c(O)cccc12
CCOC(=O)[C@]1(C(/C=C/c2ccco2)NC(=O)OC)CCCC1=O (some centres not stated) 2.17% [at 12.8 µM]
Cc1cc(C(C)(C)C)n2nc(C)c(-c3ccccc3)c2n1
CCc1c2c(nc3ccc(O)cc13)-c1cc3c(c(=O)n1C2)COC(=O)[C@]3(O)CC
C=CCC1CCC(=O)N2CCCC12 (configuration not stated) -6.15% [at 136 µM]
CCOc1[nH]n(-c2ccc(Cl)cc2)c(=O)c1C=Nc1ccc(O)cc1
CCc1ccc(CN(C)C(C)C(=O)Nc2ccc(S(=O)(=O)N3CCCC3)cc2)cc1 (configuration not stated)
Nc1nc2c(ncn2[C@@H]2O[C@H](COP(=O)(O)OP(=O)(O)OP(=O)(O)O)[C@@H](O)C2O)c(=O)[nH]1 (some centres not stated)
CC1CC[C@@]23CCC4(C)[C@@]5(C)CCC6C(C)(C)C(O)CC[C@@]6(C)C5C=C[C@@]4(OC2=O)C3C1C (some centres not stated)
CC(=O)c1ccc(N2CCN(C(=O)c3ccc(Cl)c(S(=O)(=O)NC4CC4)c3)CC2)c(F)c1
O=C(CN1CCCSc2ccccc21)N1CCN(S(=O)(=O)c2ccccc2)CC1
CC(C)C(NC(=O)c1c(F)cccc1F)C(=O)NCc1ccncc1 (configuration not stated)
Cc1ccc(-c2cccc([C@H]3[C@@H]4C=CC[C@@H](C)[C@@H]4C(=O)N3Cc3ccccc3)c2)cc1
CSc1ccccc1NC(=O)COC(=O)CCCOc1ccc(C)cc1
O=S(=O)(Nc1ccc2nc(N3CCOCC3)sc2c1)c1ccccc1
O=c1c(O)c(-c2ccc(O)cc2)oc2ccccc12
CCOc1ccc(N(CC(=O)NCc2ccc(OC)cc2)S(=O)(=O)c2c(C)noc2C)cc1
C#CCOCCOCCOCCNc1nc(N2CCN(C(=O)Cn3cc(CCCCN)nn3)CC2)nc(N2CCN(C(=O)[C@H](CCCCN)n3cc(CCC(=O)O)nn3)CC2)n1
Cc1ccccc1Nc1nc(N)nc(COC(=O)CCC(=O)c2ccc(F)cc2)n1
CCOC(=O)Cc1csc(SCC(=O)Nc2ccc(C)cc2F)n1
COc1ccc(N(CC(=O)NC2CCCCCCC2)S(=O)(=O)c2c(C)nn(C)c2C)cc1
C/C=C(\C)C(=O)OC1C(OC(=O)C2(C)OC2C)c2cc3ccc(=O)oc3cc2OC1(C)C (configuration not stated)
CCCCC(CC)CN (configuration not stated)
COc1ccc(-c2ccc(C3C4C=CCCC4(C)C(=O)N3Cc3ccccc3)c(F)c2)cc1OC (configuration not stated)
O=C(COc1ccccc1O)NC1CCCC1
CCOc1ccc(N(CC(=O)Nc2cccc(OC)c2)S(C)(=O)=O)cc1
O=C1C2C(c3ccccc3)CC=CC2C(c2ccoc2)N1Cc1ccccc1 (configuration not stated)
CCCCN(CC(=O)Nc1cccc(S(=O)(=O)N2CCCC2)c1)Cc1nc2ccccc2c(=O)[nH]1
Cc1cc(C)c(C#N)c(SCC(=O)N(CC(C)C)C2CCS(=O)(=O)C2)n1 (configuration not stated)
O=C(c1cnccn1)N1CCC2(CCN(Cc3cc(C(F)(F)F)cc(C(F)(F)F)c3)CC2)CC1
CCN(CC)/[N+]([O-])=N/Oc1cc(O/[N+]([O-])=N/N2CCCC2CO)c([N+](=O)[O-])cc1[N+](=O)[O-] (configuration not stated)
O=NO
CCn1c(=O)c(=O)n(CC)c2cc(N3CCCCC3)c(NC(=O)c3ccc(Cl)cc3)cc21
Cc1ccc(NC(=O)CCC(=O)N2CCC(c3ccccc3)=N2)cc1S(=O)(=O)N1CCCCC1
COc1cccc([C@H]2Oc3ccc(OC)cc3/C(=N\OCC[C@@H]3C=C[C@H](OC(C)=O)[C@H](COC(C)=O)O3)[C@@H]2O)c1 10.4% [at 12.8 µM]
Cc1ccc(/C(=C/CN2CCCC2)c2ccccn2)cc1
COc1cc(OC)c2c(c1C(CCN1CCCCC1)c1ccc(N(C)C)cc1)OC(=O)CC2c1ccc(N(C)C)cc1 (configuration not stated)
CC(=O)c1ccc(OCCCC(=O)Nc2ccc(C)c(S(=O)(=O)N3CCOCC3)c2)cc1
CCOC(OCC)OCC
O=C(C1CC(=O)N(C2CCCC2)C1)N1CCN(c2cccc(C(F)(F)F)c2)CC1 (configuration not stated)
N#CCC(=O)Nc1ccc(C(=O)OCC(=O)Nc2sc3c(c2C#N)CCCC3)cc1
c1ccc(Oc2ccccc2)cc1
CC(C)C[C@@H](CC(=O)N[C@@H](CCC(=O)O)CC(=O)O)NC(=O)[C@@H]1CCCC[C@H]1NC(=O)C[C@@H](NC(=O)C[C@H](CO)NC(=O)[C@@H]1CCCC[C@H]1N)C(C)C
CCCCC/C=C\C/C=C\C/C=C\CCCCC(=O)NCC(=O)O

Potency, active:
COc1ccc(N(CC(=O)NC2CCCCC2)S(=O)(=O)c2c(C)[nH]c(=O)[nH]c2=O)cc1 3.98 µM
CCOc1ccc(N(CC(=O)Nc2ccccc2F)S(=O)(=O)c2c(C)[nH]c(=O)[nH]c2=O)cc1 3.16 µM
N#Cc1cc2[nH]c(=O)c(=O)[nH]c2cc1[N+](=O)[O-] 22.4 µM
CCOc1ccc(N(CC(=O)NC2CCCCCC2)S(=O)(=O)c2c(C)[nH]c(=O)[nH]c2=O)cc1 2.51 µM
O=C1CC(=O)Nc2cc(S(=O)(=O)N3CCN(c4cccc(C(F)(F)F)c4)CC3)ccc2N1 14.1 µM
Cc1cc(N)n2nc(-c3ccc(C(C)(C)C)cc3)cc2n1 10 µM
